# According to the supplement of paper PMC6555819:
# Tested on: VDR:RXRa (NR concentration 270 nM, RXRa partner concentration 90 nM)
# Assay: PBM binding z-score (relative to random genomic background probes); higher = stronger binding; sequences stand for … in GC…GCGATTGACAGCGTAGAATGAAGG
# Experimental: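 Protein-binding microarray (Agilent 4x180K custom design, double-stranded 60-nt probes: 5' GC cap, 34-nt variable region, 24-nt constant primer region; full probe sequence given). Purified or IVT nuclear receptor:RXRα heterodimers (3:1 NR:RXRα, mostly 270:90 nM) or homodimers were incubated for 1 h in PBS with 2% milk and no ligand, then detected with Alexa488 antibodies. Fluorescence from o1-orientation probes (~5 replicates averaged) was converted to z-scores against 500 random hg19 background probes. Variable regions are seed direct-repeat (DR0–DR5) sites, all their single-nucleotide variants and half-site ablations.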
row,Sequence,PBM binding z-score
1,GCGACTGGGGCAAACCAGGTTACCATAAGGTTGG,0.416
2,CGAACTGGGTCAAGGACAGTGAATCTCCGCACGC,1.46
3,AGAACGAGAGCAATGAGTTGATAGCACGGGTGGC,1.96
4,CCTTACGGGTCACTGACAGGATATAGCATTTGGA,3.36
5,AGAACGAGGGCAATGAGATGATAGCACGGGTGGC,0.474
6,AGAATGAGGTTATTAAGATCATGGAATTGCGGTC,3.3
7,AGAATGAGGTTATACGCAGATCAGGGAAGAAAGT,1.35
8,TCATATAGGTTAATGCTAGGTGAAAGTCCGATCT,1.43
9,CTCGAAAGGTCGGCTGAGGTGAGTATACGGATAA,2.95
10,CCTACTGGGCCAAAGGTCATCGATTCCAATGCTC,4.53
11,GCTATTAGTTGAATGGGCAACCGAATGATTCTCG,-0.287
12,TCTTGTAGATCAATCAGGTTAAGAAAGCCTGAGT,1
13,CGTCCAAGGTCATGGTCAGTGAAAGAGACTCGAA,4.3
14,CCTAGCAGGCCAATCTGGCTCACTCAAGGCTTGA,-0.563
15,AATACAGGGTCAGTAGGCCAGAGTAGGTACGAAT,2.65
16,GCAGACAGGTGAAACGCAGTTAACTCAGGGTGGC,-0.561
17,ATACCAAGGTGATCGTGAGGACGTTGATACTAAC,0.664
18,CCTACTGGGCCATTCTGAGGTCATTGATCATATG,3.7
19,CCTACTGGGCCATCAGTTCATTGATATCAACGTT,1.13
20,CCTGCTAGGTCAATGCTCAGCTAAAGCAGCTCGC,0.598

row,Sequence,PBM binding z-score
1,ACTATTAGTTGACGTAGGGCAACCGATACGACGC,0.19
2,CCTAGTTGGTCAAGGTCACAGACGCTATAGGTAC,4.29
3,CCTAGTTGGTCAAGGTCAAACACGCTATAGGTAC,4.47
4,TAGCCTAGGTCATGAGCCAGTATACCACGCGAAC,1.88
5,CGTCCAAAGTCATAGGAGGTCAGTGAAGACAGAT,3.12
6,CCTACTGGGCCAAAAAGGTCAGTGATGCCGATAA,2.91
7,CCTTACGGGTCACTGAAAGGTTATAGCATTTGGA,4.52
8,GCTTACGGGTCAAAGGTTTTAGCATGAATAGAAT,4.08
9,CCTAATTGGTCAAGGTCACACACGCTATAGGTAC,4.03
10,ATATGTAGATTAGCTGGGGTCATTCAGACTAGGC,4.91
11,ACATACGGGTCAACGAGGTTATAGCACGCGTATA,7.57
12,TTACCAAGGTGAAGGTCGTTAATCCCTCTGTAGA,1.16
13,CCTATTAGTTGACCATAATGGCAACCGAAGCTCG,0.509
14,CTCCCAAGGTGAACAAGGTCGTTGATTACTATTC,6.09
15,CGTCCTAGGTCAAGGTCAGTGAAAGAGACTCGAA,3.2
16,CCTTACGGGTCACGAGATTATAGCACGACGAGCG,3.55
17,TATCGGAGGACACGAAAGGTCAGAGCTCGACATC,3.49
18,CCGACTGGGGCAAAGGTTAACATACTCAGTACGA,2.2
19,CCTAGTTGGTCAGGAGTTCACACACCGGATATGA,3.54
20,AGTCAAAGTTCGCTAGGTAACGTAAGATTCAGCT,0.489
